What follows are sequences tested on PPARg DBDmut:RXRa IVT, anti-PPARg (DBD mutation: PPARg1 K132A/R137A, NR concentration 270 nM, RXRa partner concentration 90 nM) (assay: PBM binding z-score (relative to random genomic background probes); higher = stronger binding; sequences stand for … in GC…GCGATTGACAGCGTAGAATGAAGG).
Summary of the method: (§1)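 Random background probes are the reference for binding z-scores. These scores derive from regression-normalized fluorescence on custom Agilent 4×180K protein-binding microarrays incubated 1 h with ligand-free nuclear receptor dimers. Binding was detected with antibodies against each partner (one per run).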

| Sequence | PBM binding z-score |
| --- | --- |
| CAAACTAGGTAACCGGAAGGTCAAAGTCCGCATG | 1.05 |
| TCTCGGAGGACACGAGAGGTCAGAGCTCGACATC | -0.0103 |
| AGAATGAGATTATACGTAGATCAGGGAAGAAAGT | 0.931 |
| CCTAGCAGGCCAATCTGAGTCACTCAAGGCTTGA | -1.14 |
| GTACCAAAGTGAATAGGTCGTTGATGAGTAGGCG | 0.259 |
| GGTACAGGGTCAAGGCCAGAGTACGCGTATTGAT | 0.368 |
| ACTTTCGGGTCAACGAGGTTATAGCACGCGTATA | 1.8 |
| AATACTGGGTCACTAGGCCAGAGTAGGTACGAAT | 5.62 |
| AGAACGAGGGCACGCTGAGTGGATAGCAGAGTAG | 0.715 |
| GGAACGAGGGCAAGTTGATAGGAGAGTTTGATGG | -0.522 |
| CCTATTAGTTGACCGTAAGGGCAACCGAAGCTCG | 0.0839 |
| CCTAGCAGGCCAGGGTCACTAAAGCATTTCGCTT | -1.03 |
| TCCTATAGGTAATACAGGTGAAAGTCGGCATCTA | 0.665 |
| TCTTGTAGATCAGCAGGTTAAAAAAGCTGGCCAA | -0.542 |
| CCTAGCAGGCCAGGGTAACTCAAGCATTTCGCTT | -1.68 |
| GGAACGAGGGCAAAGTTTATAGCATCTGTCGACG | 0.246 |
| CCTTACGGGTCACGGACAGGTTATAGCATTTGGA | 1.03 |
| TCATTTAGGTAAAAGGTGAAAGTCGGTGTGGTAA | 0.936 |
| CGTCAAAGTTCAACTAACGTAACGTAAAGCACGC | 1.16 |
| TCTTGTAGTTCAGCAGGTTAAGAAAGCTGGCCAA | -0.927 |

| Sequence | PBM binding z-score |
| --- | --- |
| CCAACTAGGTCAAGGTCAAAGTCGGTTTGTGCCA | 1.26 |
| ACTCGGAGGACAAAGGTCAGAGCTACGCCAGTGA | 0.709 |
| TCATATAGTTAAAGGTGAAAGTCGAACGATATGA | 0.7 |
| GGAACGAAGGCAAAGTTGATAGCATCTGTCGACG | -0.0938 |
| ATCTCGAGGTAAAAGTTCAGTGAATCCCGAGGAT | 0.38 |
| GCTAGTTGGTCCGTAAAAGGTCACACACCGGTCG | 0.724 |
| CCTACTGGGACAAAGGTCATTGATTCCAATGCTC | 1.81 |
| CGAACTAGGTCAGAACAGGACAGTGAAGGATGAT | 1.26 |
| TCTAGTTGCTCAAAGGTCACACACTCGAAATGCG | 1.38 |
| GCTGCTAGGTCAACTGATGGTCAGGTAAAGCTCG | -0.376 |
| GGAACGAGGGCAACGTTGATAGCATCTGTCGACG | 0.439 |
| CCTACTGGGCCAAGAAGGTCATTGATGCCGATAA | -1.15 |
| CCGACTGGGGCAGAAAGGTTACCAGACCATCCGG | -0.764 |
| AGTCAAGGTTCACTAGGTAACGTAAGATTCAGCT | 0.684 |
| CGTCCAAGGTCAATGGTAGGTCAGTGAAAGCATT | -0.0725 |
| CTACCAAGGTGCACAAGGTCGTTGATTACTATTC | 0.019 |
| TCGAGTAGGTTACCAATGGGGCACTCAGCTTTCT | -0.534 |
| AGTCAAAGTTCATCTAGGTAAGGTAAGATATGCT | 1.53 |
| TAGCCTAGGTCATTGGGTCAGTATAGTACGCATC | 0.491 |
| CGACCTAGGTCAGAACAGGACAGTGAAGGATGAT | -0.486 |

Each sequence was assayed on PPARg DBDmut IVT, anti-PPARg (DBD mutation: PPARg1 K132A/R137A, NR concentration 270 nM) in the same assay as above.
Summary of the method: as §1

| Sequence | PBM binding z-score |
| --- | --- |
| CAAACTAGGTAACCGGAAGGTCAAAGTCCGCATG | 1.34 |
| TCTCGGAGGACACGAGAGGTCAGAGCTCGACATC | -0.495 |
| AGAATGAGATTATACGTAGATCAGGGAAGAAAGT | 0.37 |
| CCTAGCAGGCCAATCTGAGTCACTCAAGGCTTGA | -1.49 |
| GTACCAAAGTGAATAGGTCGTTGATGAGTAGGCG | -0.53 |
| GGTACAGGGTCAAGGCCAGAGTACGCGTATTGAT | 0.441 |
| ACTTTCGGGTCAACGAGGTTATAGCACGCGTATA | 1.14 |
| AATACTGGGTCACTAGGCCAGAGTAGGTACGAAT | 2.22 |
| AGAACGAGGGCACGCTGAGTGGATAGCAGAGTAG | 0.00545 |
| GGAACGAGGGCAAGTTGATAGGAGAGTTTGATGG | 0.0128 |
| CCTATTAGTTGACCGTAAGGGCAACCGAAGCTCG | -0.0421 |
| CCTAGCAGGCCAGGGTCACTAAAGCATTTCGCTT | -1.22 |
| TCCTATAGGTAATACAGGTGAAAGTCGGCATCTA | 0.687 |
| TCTTGTAGATCAGCAGGTTAAAAAAGCTGGCCAA | 0.0495 |
| CCTAGCAGGCCAGGGTAACTCAAGCATTTCGCTT | -1.83 |
| GGAACGAGGGCAAAGTTTATAGCATCTGTCGACG | 0.345 |
| CCTTACGGGTCACGGACAGGTTATAGCATTTGGA | 2.15 |
| TCATTTAGGTAAAAGGTGAAAGTCGGTGTGGTAA | 1.44 |
| CGTCAAAGTTCAACTAACGTAACGTAAAGCACGC | 1.48 |
| TCTTGTAGTTCAGCAGGTTAAGAAAGCTGGCCAA | 0.25 |

| Sequence | PBM binding z-score |
| --- | --- |
| CCAACTAGGTCAAGGTCAAAGTCGGTTTGTGCCA | 1.36 |
| ACTCGGAGGACAAAGGTCAGAGCTACGCCAGTGA | 0.127 |
| TCATATAGTTAAAGGTGAAAGTCGAACGATATGA | 1.07 |
| GGAACGAAGGCAAAGTTGATAGCATCTGTCGACG | 0.0461 |
| ATCTCGAGGTAAAAGTTCAGTGAATCCCGAGGAT | 0.58 |
| GCTAGTTGGTCCGTAAAAGGTCACACACCGGTCG | 0.195 |
| CCTACTGGGACAAAGGTCATTGATTCCAATGCTC | 1.06 |
| CGAACTAGGTCAGAACAGGACAGTGAAGGATGAT | 0.744 |
| TCTAGTTGCTCAAAGGTCACACACTCGAAATGCG | 1.19 |
| GCTGCTAGGTCAACTGATGGTCAGGTAAAGCTCG | -0.724 |
| GGAACGAGGGCAACGTTGATAGCATCTGTCGACG | 0.351 |
| CCTACTGGGCCAAGAAGGTCATTGATGCCGATAA | -1.07 |
| CCGACTGGGGCAGAAAGGTTACCAGACCATCCGG | -1.01 |
| AGTCAAGGTTCACTAGGTAACGTAAGATTCAGCT | 1.3 |
| CGTCCAAGGTCAATGGTAGGTCAGTGAAAGCATT | -0.844 |
| CTACCAAGGTGCACAAGGTCGTTGATTACTATTC | -0.417 |
| TCGAGTAGGTTACCAATGGGGCACTCAGCTTTCT | 0.223 |
| AGTCAAAGTTCATCTAGGTAAGGTAAGATATGCT | 0.676 |
| TAGCCTAGGTCATTGGGTCAGTATAGTACGCATC | 0.952 |
| CGACCTAGGTCAGAACAGGACAGTGAAGGATGAT | -0.795 |

Source: the supplement of paper PMC6555819
